Assay outcomes deposited in PubChem by National Center for Advancing Translational Sciences (NCATS).
Only some compounds are listed: those with a hit (about 6.2% of all), similar ones and a draw of the others.
Luc counter – blocks Kinase-Glo luciferase, a counter-screen artifact; 200,000 compounds, 0.28% hits; Potency, µM (doses to about 38.3 µM), for inactives: at the highest dose activity change, negative = inhibition, usual class: inhibitors; AID 1379; Q27757; Kinase-Glo luciferase, ATP luminescence, 8 min; further: nearly all actives have a fitted effect of over 60% in size
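Inhibition of Kinase-Glo luciferase light generation was assessed at 10 uM ATP in pH 7.2 imidazole buffer, with luminescence measured after eight minutes at ambient temperature.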
RORgamma inh – ROR gamma (mouse) transcription inhibition. 310,000 compounds, 5.4% hits. P51450. Drosophila S2 Gal4-RORgamma UAS-luciferase reporter, 20 h. Potency, µM (titrated, usually from 53.6 µM), inactives show top-dose activity change, negative = inhibition, usual class: inhibitors; further: nearly all actives have a fitted effect of over 60% in size
Target sequence (P51450 whole entry, looked up, the tested form may be a part): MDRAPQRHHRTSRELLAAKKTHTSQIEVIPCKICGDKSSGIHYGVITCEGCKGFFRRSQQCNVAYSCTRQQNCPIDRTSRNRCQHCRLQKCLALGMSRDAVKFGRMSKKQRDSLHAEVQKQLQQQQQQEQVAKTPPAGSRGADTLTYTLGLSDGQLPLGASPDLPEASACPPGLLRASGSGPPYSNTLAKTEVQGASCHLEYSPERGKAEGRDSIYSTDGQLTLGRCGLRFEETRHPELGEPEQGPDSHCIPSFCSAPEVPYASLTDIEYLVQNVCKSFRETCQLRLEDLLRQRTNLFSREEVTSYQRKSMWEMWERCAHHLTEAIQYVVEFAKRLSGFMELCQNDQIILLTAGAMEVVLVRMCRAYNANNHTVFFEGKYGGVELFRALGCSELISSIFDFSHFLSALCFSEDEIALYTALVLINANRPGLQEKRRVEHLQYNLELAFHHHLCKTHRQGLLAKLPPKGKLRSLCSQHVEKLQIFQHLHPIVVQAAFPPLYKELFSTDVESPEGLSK
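Luciferase reporter read in Schneider cells carrying Gal4-RORγ (mouse) and UAS-Photinus luciferase; cells given compound 1 h before 700 uM copper sulfate induction, then incubated 20 h at ambient temperature.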
VP16 counter – Gal4-VP16 reporter inhibition counter-screen. Drosophila S2 Gal4-VP16 UAS-luciferase, luminescence, 20 h. Potency, µM (highest dose often 53.6 µM), inactives show at the highest dose activity, negative = inhibition, actives largely listed as inhibitors. 310,000 compounds, 3.5% hits. AID 2546;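 further: Gal4-VP16 expression switched on by copper sulfate through the metallothionein promoter; nearly all actives have a fitted effect of over 50% in size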
An asterisk follows results filed as active; ? = inconclusive; · = no result given; [ ] = remark or other dose. The call rests on the fitted dose curve; in most records, active means well fitted curve in the direction sought with a large enough effect; inconclusive means small, poorly fitted or top-dose-only effect, or another doubt; inactive means no such curve, though single readings can be large; an effect the other way counts as inactive or inconclusive. On the % scale 0 is the no-effect control and ±100 the full control effect; potency means the concentration at half of the fitted maximal effect.

SMILES | Luc counter | RORgamma inh | VP16 counter
Cc1cc(-c2nc(C)c(-c3nnc(SCC(=O)Nc4ccc(Cl)cc4)n3C)s2)no1 | · | 6.8% | 1.5%
C=C1C2CC[C@@]3(C)C(c4ccoc4)OC(=O)C[C@@]13OC1CC(=O)C(C)(C)C(C(O)C(=O)OC)[C@]12C (some centres not stated) | -3.8% | 0.0% | -4.1%
Cc1ccc(CSc2nnc(SCC(=O)N/N=C/C=C/c3ccccc3[N+](=O)[O-])s2)cc1 | -4.1% | 11.2µM* | ?
COc1cccc(OC)c1OC(=O)/C=C/c1ccc(C)o1 | · | -2.2% | 6.4%
C=CCCC/C=C(/C)C(OCc1ccc(OC)cc1)C(CC/C=C(\C)C(N)=O)OC (configuration not stated) | · | -8.9%[10 µM] | -11.2%[10 µM]
Fc1ccc(/C=C2\CCCC3=C2NC(=S)NC3c2ccc(F)cc2)cc1 (configuration not stated) | -0.8% | 8.91µM* | ?
Cc1ccccc1C(=O)NC(=S)NC1CCSC1=O (configuration not stated) | -0.7% | 11.2µM* | -19.2%
CCn1cc(Cl)c(C(=O)N2N=C(c3ccc4ccccc4c3)CC2c2ccccc2O)n1 (configuration not stated) | -1.1% | ? | 15.8µM*
COc1ccc(-c2nc(SC(CC(=O)NCc3ccccc3)c3ccc(OC)c(OC)c3)n[nH]2)cc1 (configuration not stated) | -1.0% | 9.9% | -6.0%
CC(=O)OC[C@@H]1O[C@H](C/C=N\OC[C@@H](O)[C@H]2O[C@H]3OC(C)(C)O[C@H]3[C@@H]2O)C=C[C@@H]1OC(C)=O | · | -1.3%[10 µM] | 1.1%[10 µM]
Cc1cc(-c2nnc(SCC(=O)Nc3nccs3)o2)no1 | · | 15.8µM* | ?
COCCNC(=O)C1(C(F)(F)F)C/C(=C\Cc2ccccc2)CCCO1 (configuration not stated) | · | -36.7% | ?
COc1cc([N+](=O)[O-])c(OC)cc1SCc1n[nH]c(=S)n1-c1ccc(F)cc1 | · | -37.1% | 1.2%
CCOC(=O)c1oc2cc(O)c(CC)cc2c(=O)c1-c1cscn1 | 1.6% | 39.0% | -19.0%
COc1ccc(-c2nc(CN3CCC(C(=O)N4CCOCC4)CC3)c(C)o2)cc1C | · | 18.6% | ?
O=C(NC(NC(=S)Nc1ccccc1Cl)C(Cl)(Cl)Cl)c1cccc(Cl)c1 (configuration not stated) | -1.4% | ? | 12.6µM*
O=C(N/N=C/c1cccnc1)c1cc(Br)ccc1O | · | ? | -19.7%
CCOc1ccc2c(c1)-c1c(ssc1=S)C(C)(C)N2 | -4.5% | -20.3% | -9.5%
O=C(NN=C1C2CC3CC(C2)CC1C3)c1cccs1 | -5.8% | 38.3% | 23.1%
CCCCC[n+]1ccn(C2=C([O-])c3ccccc3C(=O)/C2=N\S(=O)(=O)c2ccc(Cl)cc2)c1 | · | -24.6% | 3.5%
O=C(COC(=O)/C=C/c1nc2ccccc2s1)Nc1cccc(Cl)c1Cl | 3.1% | 5.7% | 5.5%
Cn1c(CCNC(=O)c2ccc(Cl)cc2)n[nH]c1=S | -2.0% | -11.3% | 0.0%
COCCN1CCN(c2cc(-c3ccccc3)nc3cc(-c4cccc(F)c4)nn23)CC1 | 0.6% | ? | -20.9%
Cc1ccc(S(=O)(=O)CCc2ccncc2)cc1 | · | 34.8% | -9.2%
Cc1ccc(S(=O)(=O)N(C(=N)N)c2nc(N(C)C)nc(N(C)C)n2)cc1 | · | 16.9% | -0.6%
SMILES | Luc counter | RORgamma inh | VP16 counter
O=[N+]([O-])c1cccc(-c2cc(-c3cc(Br)ccc3O)[nH]n2)c1 | · | 7.08µM* | 11.2µM*
CCCCCOc1ccc(CSCCNC(=S)Nc2ccccc2)cc1 | 2.3% | 3.16µM* | 3.16µM*
O=C1c2ccccc2NC(c2cnc3ccccc3n2)N1O (configuration not stated) | -16.9% | 10µM* | ?
S=C1SCN(Cc2ccccn2)CN1Cc1ccco1 | -2.3% | ? | -4.8%
CCn1c(SCC(=O)NC2CCCCC2C)nnc1-c1ccc(OC)cc1 (configuration not stated) | 1.9% | 1.5%[10 µM] | -4.4%
S=C(N/N=C/c1ccccc1)N1CCOCC1 | -5.6% | 0.398µM* | 2.51µM*
CCCC[C@H]1CCCO[C@@](C(=O)NCCN2CCOCC2)(C(F)(F)F)C1 | · | 7.3% | 0.0%
COc1cc(NC(=S)N2c3ccccc3CC2C)cc(OC)c1 (configuration not stated) | · | 8.91µM* | 17.8µM*
Cc1ccc(NC(=S)NCC2CCCO2)c(OC(F)F)c1 (configuration not stated) | -0.1% | 11.2µM* | ?
Cc1cccc(NCC(=O)NNC(=S)Nc2ccccc2)c1 | 2.6% | 11.2µM* | ?
O=C(N/N=C/c1ccccc1)c1ccco1 | · | -16.8% | -5.5%
Cc1ccc(Nc2cc(C)nn2-c2nc(C)cc(=O)[nH]2)cc1 | -0.3% | 0.178µM* | 0.631µM*
N#Cc1c(NC(=S)NC(=O)c2ccccc2)sc2c1CCC2 | 1.9% | -41.8%[10 µM] | -82.5%
COc1cc2c(cc1OC)C(C)N(C(=O)C(NC(=O)c1ccccc1)C(C)C)CC2 (configuration not stated) | · | -12.9% | -3.2%
COc1cc(O)c2c(c1)C(=O)c1cc(C)cc(O)c1C2=O | -2.8% | -16.4% | 6.0%
O=C(CCN1C(=O)/C(=C/c2ccccc2Cl)SC1=S)N1CCCC1 | · | 8.91µM* | -13.3%
O=C(Nc1cccc(C(F)(F)F)c1)C1CCN(S(=O)(=O)c2ccc(N3CCCC3=O)cc2)CC1 | · | ? | 12.6µM*
CC1(C)CCC[C@@]2(C)C1CC[C@@](C)(O)[C@@H]2CC[C@@](C)(O)C1CO1 (some centres not stated) | 0.5% | -16.4% | -19.0%
CCOC(=O)C1=C(C)N=C2SC(C(=O)OC)=CC(=O)N2C1c1ccc(OC)cc1 (configuration not stated) | 2.5% | 1.78µM* | ?
COc1cc(C(=O)N2C[C@@H]3CCC[C@H]2C3)ccc1OC1CCN(C(C)=O)CC1 | · | 11.1% | -2.9%
O=[N+]([O-])c1ccccc1Oc1ccc(Cl)c2cccnc12 | 0.6% | ? | 8.0%
O=S(=O)(NNc1ccc(Cl)nn1)c1ccc(F)cc1 | -1.5% | 14.1µM* | ?
CCOc1ccc(/C=C2\SC(=S)N(CC(=O)N(CCO)C(C)(C)C)C2=O)cc1 | -3.7% | 7.08µM* | 11.2µM*
CC(=O)c1ccc(NC(=S)N2CCCC2)cc1 | · | 43.9% | 6.7%
Cc1ccc(Cl)cc1NC(=O)Nn1cnnc1 | · | -2.2% | -1.0%
SMILES | Luc counter | RORgamma inh | VP16 counter
Cc1cccc(-n2c(-c3ccoc3C)n[nH]c2=S)c1 | -1.6% | 8.91µM* | ?
O=C(N/N=C/c1cccnc1)c1sc2ccccc2c1Cl | · | 12.6µM* | 25.1µM*
O=C(O)/C=C/C(=O)Nc1ccc(S(=O)(=O)N2CCCC2)cc1 | -0.7% | 12.1% | -4.0%
Cc1ccc(/C=N/NC(=O)c2cccc(S(=O)(=O)Nc3cccc(Cl)c3)c2)o1 | 0.7% | 12.6µM* | ?
COc1ccc(NC(=S)NCc2cccs2)cc1 | -2.2% | 3.98µM* | ?
O=C(Cc1ccc([N+](=O)[O-])cc1)N1N=C(C2CC2)CC1(O)C(F)(F)F (configuration not stated) | 12.7% | 15.8µM* | ?
Cc1ccc(Nc2cc(C)nc3nnnn23)cc1 | -0.6% | 0.0% | 4.8%
CC(C)CNc1nnnc2c1sc1nc(N3CCOCC3)c3c(c12)CC(C)(C)SC3 | 0.6% | 35.3% | 3.6%
O=C(COc1ccc2ccccc2c1Br)NC(=S)Nc1cccc(CO)c1 | 9.1% | 7.94µM* | 10µM*
COc1cccc(CN(C)C(=O)c2cccc(OC3CCN(C4CCCC4)CC3)c2)c1 | · | 0.7% | 8.5%
O=C(CSc1nc2ccccc2c(=O)n1CCC(=O)N1CCN(c2ccccc2)CC1)NCC1CCCO1 (configuration not stated) | 3.2% | 19.1% | 0.5%
